From PubChem
HIV Env fusion: inhibitors of HIV-1 Env-driven cell-cell fusion, primary screen, HeLa-JRFL effector, CEM21 target cells, luciferase. inhibition, % at 12.3 µM. hit rate 1.1% among 360,000;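 active means mean replicate inhibition score of at least 50 and every replicate individually at or above 50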
NSD2 HMT inh: NSD2 histone methyltransferase inhibitors, primary screen, biochemical, AlphaScreen, single concentration, set 2; inhibition, % at 12.5 µM; AID 743445, 2014; NSD2 peptide methylation, 120 min; hit rate 0.54% among 310,000; Histone-lysine N-methyltransferase NSD2 (Homo sapiens), O96028; in the data active means inhibition above about 50%
PglD inh: C. jejuni PglD acetyltransferase inhibitors, primary screen, biochemical, DTNB colorimetric, single point | UDP-N-acetylbacillosamine N-acetyltransferase PglD (Campylobacter jejuni) | purified PglD enzyme, DTNB colorimetric CoA detection | inhibition, % at 12.5 µM | hit rate 0.098% among 360,000 | AID 602405, 2012; in the data active means inhibition above about 16%, passing the limit was not always enough
CASP6 VEID inh: human caspase-6 inhibitors, primary screen, biochemical, VEID-R110 fluorescence, single point, set 2 | AID 686996, 2013 | purified caspase-6, Z-VEID-R110 cleavage fluorescence | P55212 | inhibition, % at 12.5 µM | hit rate 0.53% among 350,000;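 active means mean inhibition across replicates at least about 35%, with every replicate also reaching that limit, limit read from the data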
CFTR F508del cor: F508del CFTR correction, initial screen, CFBE line, single point; CFBE cells, YFP halide quenching; stimulated with forskolin plus potentiator P3; % fluorescence drop versus neutral controls; activity (quench increase), % at 7.58 µM; hit rate 0.36% among 350,000; AID 720511, 2013;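 active means mean added fluorescence quench of at least 8% versus neutral control, with both replicates also reaching 8%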;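 further: cells transiently co-express mutant CFTR-F508del with the halide-sensitive YFP; corrector assay measuring rescue of mutant channel to the surface after 24 h compound exposure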
ALR H2O2 inh: inhibitors of human ALR sulfhydryl oxidase, primary screen, biochemical, H2O2 detection, HRP-luminol luminescence, single point; AID 485317, 2010; FAD-linked sulfhydryl oxidase ALR (Homo sapiens), P55789; purified ALR, DTT oxidation; hit rate 3.8% among 290,000; inhibition, % (no concentration beside the values);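 active means mean replicate inhibition above about 79%, with every replicate also reaching it, limit read from the data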
Target sequence (P55789 whole entry, looked up): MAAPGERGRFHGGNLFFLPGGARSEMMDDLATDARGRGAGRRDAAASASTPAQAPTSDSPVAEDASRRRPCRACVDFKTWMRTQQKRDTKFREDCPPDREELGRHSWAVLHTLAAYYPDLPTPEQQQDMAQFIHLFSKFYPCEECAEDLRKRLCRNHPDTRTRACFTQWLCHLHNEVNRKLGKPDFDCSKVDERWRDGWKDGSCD
A number is an active result. The list is not random: actives were taken first. Their share in the collection is about 4.1%.

How did COc1ccc(CNS(=O)(=O)c2ccc3c(c2)CC(C)N3C(=O)C2CC2)cc1 (configuration not stated) do in these assays?
HIV Env fusion: inactive; NSD2 HMT inh: inactive; PglD inh: inactive; CASP6 VEID inh: inactive; CFTR F508del cor: inactive; ALR H2O2 inh: inactive

What do the screens show for `C[C@@H]1CN([C@@H](C)CO)C(=O)c2cc(NC(=O)Nc3ccc4c(c3)OCO4)ccc2O[C@@H](C)CCCCO[C@@H]1CN(C)Cc1ccc2c(c1)OCO2`?
HIV Env fusion: inactive; PglD inh: inactive; CASP6 VEID inh: inactive; CFTR F508del cor: inactive

What do the screens show for `O=C(NC(O)C(=O)c1ccccc1)c1cccs1` (configuration not stated)?
HIV Env fusion: inactive; PglD inh: inactive; CASP6 VEID inh: inactive; CFTR F508del cor: inactive; ALR H2O2 inh: 91

How did Cc1ccccc1N1CC(C(=O)Nc2ccc(S(=O)(=O)N3CCCCC3)cc2)CC1=O (configuration not stated) do in these assays?
HIV Env fusion: inactive; NSD2 HMT inh: inactive; CASP6 VEID inh: inactive; CFTR F508del cor: inactive; ALR H2O2 inh: inactive

What do the screens show for `COc1cccc(-c2nc(CS(=O)(=O)CC(=O)NC3CC3)c(C)o2)c1`?
HIV Env fusion: inactive; NSD2 HMT inh: inactive; PglD inh: inactive; CASP6 VEID inh: inactive; CFTR F508del cor: inactive; ALR H2O2 inh: inactive

Results for C(=N\Nc1ccccn1)/c1c[nH]c2ccccc12 ?
HIV Env fusion: inactive; NSD2 HMT inh: inactive; PglD inh: inactive; CASP6 VEID inh: inactive; ALR H2O2 inh: 98.9

Results for O=C(COC(=O)c1ccccc1OCc1ccccc1Cl)NC1CCS(=O)(=O)C1 (configuration not stated) ?
NSD2 HMT inh: inactive; PglD inh: inactive; CASP6 VEID inh: 61; CFTR F508del cor: inactive; ALR H2O2 inh: inactive

What do the screens show for `COCC(=O)Nc1ccc2c(c1)C(=O)N(C)[C@@H]1CC[C@H](CC(=O)NCC(F)(F)F)O[C@@H]1CO2`?
PglD inh: inactive; CASP6 VEID inh: inactive; CFTR F508del cor: inactive

What do the screens show for `COc1cnc(SCc2ccc(Cl)cc2)nc1Cl`?
HIV Env fusion: inactive; NSD2 HMT inh: inactive; PglD inh: inactive; ALR H2O2 inh: 98

What do the screens show for `O=C(c1cc(-c2ccc(O)cc2)on1)N1CCN(c2ccccc2)CC1`?
HIV Env fusion: inactive; NSD2 HMT inh: inactive; PglD inh: inactive; CASP6 VEID inh: inactive; CFTR F508del cor: inactive; ALR H2O2 inh: 81

How did CO[C@H]1CN(C)C(=O)c2cc(NC(=O)Nc3ccccc3)ccc2OC[C@H](C)N(C(=O)Nc2c(C)noc2C)C[C@@H]1C do in these assays?
PglD inh: inactive; CASP6 VEID inh: inactive; CFTR F508del cor: inactive

Results for Cc1cccc(S(=O)(=O)N2CCCCN3[C@H](C2)[C@@H](c2ccc(C#C[C@@H](C)O)cc2)[C@@H]3CO)c1 ?
PglD inh: inactive; CASP6 VEID inh: inactive; CFTR F508del cor: inactive

What do the screens show for `Cc1ccc(-n2c(COc3cccc(C)c3)n[nH]c2=S)cc1`?
HIV Env fusion: inactive; NSD2 HMT inh: inactive; CASP6 VEID inh: inactive; CFTR F508del cor: inactive; ALR H2O2 inh: inactive

How did O=C(c1cc(-c2ccc(O)cc2)on1)N1CCCC1 do in these assays?
HIV Env fusion: inactive; NSD2 HMT inh: inactive; PglD inh: inactive; CASP6 VEID inh: inactive; CFTR F508del cor: inactive; ALR H2O2 inh: 99

Results for O=C(COC(=O)c1ccc([N+](=O)[O-])o1)NCc1ccccc1 ?
HIV Env fusion: inactive; NSD2 HMT inh: inactive; CASP6 VEID inh: inactive; CFTR F508del cor: inactive; ALR H2O2 inh: inactive

How did COc1cc(C)c(CNc2ccc(OC)c(OC)c2)cc1C do in these assays?
ALR H2O2 inh: 82

How did Cc1ccccc1-c1ccccc1[C@H]1[C@@H](C#N)N(C(=O)c2ccccc2)[C@H]1CO do in these assays?
CASP6 VEID inh: inactive; CFTR F508del cor: inactive

Results for N#CC(C#N)=C1C=C2C=C(N3CCOCC3)CCC2CC1 (configuration not stated) ?
HIV Env fusion: inactive; NSD2 HMT inh: inactive; CASP6 VEID inh: inactive; CFTR F508del cor: 70

How did Cc1c(C(=O)NNC(=S)Nc2ccc(S(N)(=O)=O)cc2)oc2ccccc12 do in these assays?
HIV Env fusion: inactive; NSD2 HMT inh: inactive; PglD inh: inactive; CASP6 VEID inh: inactive; CFTR F508del cor: inactive; ALR H2O2 inh: 99
